Source: PubChem BioAssay
An excerpt weighted towards active compounds, which were near 3.5% of everything screened.
mHTT-CaM PPI inh = inhibitors of human mutant huntingtin-calmodulin interaction; P42858; AlphaScreen His-mHTT/GST-CaM binding, luminescence; inhibition, % at 15 µM; 190,000 tested, 3.6% active;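 also: 0% = both proteins with DMSO and 100% = one protein alone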
Pf apPOL inh = Pf-apPOL DNA polymerase inhibition; 210,000 tested, 0.25% active; inhibition, % at 10 µM; Recombinant Pf-apPOL, molecular beacon fluorescence, 1.5 h
* hit, by the source's call; i = inactive; / = no result shown. Rule as the data show it: active = inhibition above about 50%; inactive = the rest.

SMILES	mHTT-CaM PPI inh	Pf apPOL inh
O=C(NC(Nc1ccc(Br)cc1)C(Cl)(Cl)Cl)c1ccc(F)cc1 (stereo unspecified)	87*	-3
CN(C)CCCN1C(=O)C(O)=C(C(=O)c2cccs2)C1c1ccc(F)cc1 (stereo unspecified)	0	-2
CC1CCN(C(=O)CSc2nnc3ccc(-c4cccs4)nn23)CC1	-2	-1
N=c1c(C(=O)NCCc2ccccc2)cc2c(=O)n3ccccc3nc2n1Cc1ccco1	52*	-17
COc1ccc(S(=O)(=O)N(CC(=O)N2CCC(C(N)=O)CC2)c2ccccc2)cc1	0	-7
COc1ccc(N2CCN(C(=O)c3csc(-c4cccnc4)n3)CC2)cc1	12	-3
C=CCNC(=O)COc1ccc(Cl)c(C)c1	-2	-5
COc1ccc(C2C3=C(CCCC3=O)Nc3nc(-c4ccccc4)nn32)cc1OC (stereo unspecified)	76*	0
Cc1ccc(C)c(NC(=O)Cc2nc(-c3ccccn3)n[nH]2)c1	99*	-12
c1ccc(C2Nc3ccccc3C3OCCC23)cc1 (stereo unspecified)	-1	0
Cc1nc(N2CCN(c3ccccn3)CC2)c2c(C)c(C(=O)N3CCCCC3)sc2n1	10	-1
Cc1cc(OCc2nc(-c3nonc3N)no2)ccc1[N+](=O)[O-]	6	-4
O=C(O)COc1ccc2c(c1)OC(=Cc1ccc(Cl)c(Cl)c1)C2=O	-5	63*
O=C(c1ccccc1)N1CC2CC1CC2NS(=O)(=O)c1cccnc1 (stereo unspecified)	-2	-2
COc1ccccc1C/C(N)=N/OC(=O)c1ccccc1OC	i	20
CC1(C)Cc2c(sc3nc(NN)nc(NN)c23)CO1	100*	-2
CCCC(C(=O)O)N1C(=O)C(=Cc2ccccc2OC)SC1=S (stereo unspecified)	60*	-60
CCC(C(=O)Nc1cccc(C)c1C)c1ccccc1 (stereo unspecified)	-6	1
Cc1ccc2n1CCN(C(=O)Nc1cccc(C(F)(F)F)c1)C2C(C)C (stereo unspecified)	74*	-3
CCOc1cc(C=C2C(=O)OC(C)(C(C)(C)C)OC2=O)ccc1O (stereo unspecified)	7	2
CN(C)c1ccc(CC2C(=O)Nc3ccccc32)cc1 (stereo unspecified)	/	6
Nc1ccc(Nc2ccccc2)c(Cl)c1	48	-7
Nc1ccc(Cl)c2c1C(=O)c1ccccc1C2=O	59*	3
O=C(CSc1nccn1-c1cccc(Cl)c1)Nc1cccc(C(F)(F)F)c1	61*	-2
CC(=O)c1sc(=S)n(CCc2ccc(Cl)cc2)c1C	/	-10
SMILES	mHTT-CaM PPI inh	Pf apPOL inh
COc1cccc(C2CC(c3cccc(Br)c3)Nc3ncnn32)c1OC (stereo unspecified)	68*	-2
Cc1cc(C)n(-c2ccc(N3CCC(C(=O)NCc4ccc5c(c4)OCO5)CC3)nn2)n1	1	-8
NC(=S)NN=C1c2ccccc2-c2ccccc21	55*	/
CCN1CCn2cc(C(=O)NCc3ccccc3Cl)nc2C1	21	-8
CCn1c(C2CCN(Cc3ccccn3)C2)nc2cccnc21 (stereo unspecified)	100*	-44
COc1ccc(OCC(=O)Nc2cc(-c3nc4ncccc4o3)ccc2C)cc1	8	-3
Cc1ccc(NC(=O)C2CCCN(c3cnn(Cc4ccccc4)c(=O)c3)C2)cc1 (stereo unspecified)	18	-6
Fc1cccc(Cl)c1C1C=C(c2ccc(I)cc2)Nc2nnnn21 (stereo unspecified)	-2	-2
Cc1ccc(NC(=O)c2ccncc2)c(C)c1	-3	-5
CCCCCNC(=O)CCC1=NS(=O)(=O)c2ccccc2N1	0	1
NS(=O)(=O)c1ccc(Nc2nc(-c3ccc(Cl)c(Cl)c3)cs2)cc1	100*	1
O=S(=O)(O)c1cc(Br)ccc1I	/	-14
O=C(c1cc(-c2ccccc2)on1)N(Cc1ccccn1)Cc1ccco1	-5	-5
Cc1cccc(-c2nc(C3CCN(C(=O)COc4ccc(Cl)cc4)CC3)no2)c1	80*	-1
COc1cccc(NC(=O)c2ccccc2Cl)c1	-11	3
CN1CCC2(CC1)N=C(c1cc(Cl)ccc1O)CC(c1ccccc1O)N2 (stereo unspecified)	45	-3
COc1cc(C2CC(=O)Oc3ccc(C(C)(C)C)cc32)cc(OC)c1OC (stereo unspecified)	30	-1
COc1ncccc1CNS(=O)(=O)c1cccnc1	-8	1
CCN1c2ccccc2C(=O)NC12CCN(C(=O)Cc1cccc(F)c1)CC2	3	-2
CC1(C)CC(=O)C2=C(C1)NC1=C(C(=O)c3ccccc31)C2c1cc(Br)ccc1O (stereo unspecified)	56*	2
CNC(=O)N1CCCC(c2cccc(C(=O)N3CCN(c4ccccc4C)CC3)c2)C1 (stereo unspecified)	39	-7
Cc1cccc(CN2N=C(C(=O)N3CCCC3)S(=O)(=O)c3ccccc32)c1	20	-10
Cc1ccccc1NS(=O)(=O)c1cccs1	0	2
